# Hits are enriched below; roughly 7.5% of the tested compounds scored in any of these assays.
# SMN2 splice up – increases expression of the SMN2 splice variant; HEK293 SMN2-luciferase splicing reporter, luminescence, 30-36 h; Potency, µM (highest dose often 46.1 µM), for the others: at the highest dose activity change, positive = activation, most hits filed as activators; 210,000 compounds, 2.8% hits; note: % of control where 0% means no effect; nearly all actives have a fitted effect of over 55% in size
#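 qHTS luciferase splicing reporter: luminescence rises when SMN2 exon 7 is included in transfected HEK293 cells. Compound exposure lasted 30-36 h at 37C, with 4.5 mM final sodium butyrate as control, followed by a ONE-Glo read.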
# ELG1 genotox – induces genotoxicity in HEK293T cells with luciferase-tagged ELG1. HEK293T ELG1-luciferase reporter, luminescence, 16 h. Potency, µM (highest dose often 46 µM), for the others: top-dose activity change, positive = activation, hits mostly activators. 330,000 compounds, 1.3% hits. AID 504466; note: % of control where 0% means no effect; nearly all actives have a fitted effect of over 60% in size
#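 Genotoxic stress is detected as increased luminescence from luciferase-tagged ELG1 in HEK293T cells, measured with ONE-Glo after a 16 hr treatment at 37 °C.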
# FLuc modulator – counter-screen for miR-21 project: firefly luciferase inhibitors or activators | P08659 | purified FLuc, Km substrates, luminescence inhibition | Potency, µM (titrated, usually from 57.5 µM), without a hit: top-dose activity change, negative = inhibition, actives largely listed as inhibitors | 360,000 compounds, 6.9% hits;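 note: plate controls were vehicle for no effect and reference inhibitor for full effect; nearly all actives have a fitted effect of over 55% in size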
# Target sequence (P08659 whole entry, looked up): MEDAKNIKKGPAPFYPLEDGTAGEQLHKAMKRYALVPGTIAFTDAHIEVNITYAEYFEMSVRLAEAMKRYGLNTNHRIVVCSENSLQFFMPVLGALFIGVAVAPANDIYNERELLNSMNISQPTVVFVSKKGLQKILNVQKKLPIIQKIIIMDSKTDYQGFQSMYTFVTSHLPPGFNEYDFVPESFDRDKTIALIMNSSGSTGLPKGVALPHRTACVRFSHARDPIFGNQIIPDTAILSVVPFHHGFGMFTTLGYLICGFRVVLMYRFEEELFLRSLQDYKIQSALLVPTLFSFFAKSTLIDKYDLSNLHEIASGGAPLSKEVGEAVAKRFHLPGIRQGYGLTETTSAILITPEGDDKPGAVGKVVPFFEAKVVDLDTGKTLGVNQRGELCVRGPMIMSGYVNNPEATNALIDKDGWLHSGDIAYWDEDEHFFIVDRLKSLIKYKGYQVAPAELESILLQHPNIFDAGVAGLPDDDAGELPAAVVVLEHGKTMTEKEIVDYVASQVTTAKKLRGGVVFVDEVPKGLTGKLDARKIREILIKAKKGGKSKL
#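 Biochemical qHTS of compounds, final roughly 60 µM downward over six points, against 10 nM purified firefly luciferase using Km concentrations of substrates (10 uM D-luciferin, 10 uM ATP) in Tris acetate pH 7.5 buffer; luminescence output.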
# KinaseGlo FLuc – Kinase-Glo luciferase inhibition (counter-screen) | Potency, µM (highest dose often 38.3 µM), for inactives: top-dose activity change, negative = inhibition, hits mostly inhibitors | 200,000 compounds, 0.28% hits | Kinase-Glo luciferase, ATP luminescence, 8 min | AID 1379; note: % is set by controls: 0 for no effect and ±100 for the full control effect; nearly all actives have a fitted effect of over 60% in size
#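 Inhibition of Kinase-Glo luciferase light generation was assessed at 10 uM ATP in pH 7.2 imidazole buffer, with luminescence measured after eight minutes at ambient temperature.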
# NPC1 prom act – activators of NPC1 promoter; Huh7 NPC1 promoter luciferase reporter, 24 h; Potency, µM (highest dose often 9.22 µM), inactives show at the top dose activation, most hits filed as activators; 320,000 compounds, 2.4% hits; AID 485313; note: % of control where 0% means no effect; nearly all actives have a fitted effect of over 60% in size
#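 Readout is luciferase luminescence, reflecting NPC1 promoter activation in stably transfected Huh7 cells after 24 h compound exposure at 37 °C in reduced-serum medium with 10% FBS.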
# Rab9 prom act – Rab9 promoter activation. Huh7 Rab9 promoter-luciferase reporter, luminescence, 24 h. Potency, µM (series often up to 9.22 µM), inactives show at the top dose activation, negative = inhibition, hits mostly activators. 320,000 compounds, 2.8% hits. AID 485297; note: % of control where 0% means no effect; nearly all actives have a fitted effect of over 60% in size
#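 Measured in stably transfected Huh7 cells bearing a Rab9 promoter–luciferase construct: 24 h compound treatment at 37 °C, followed by luminescence detection.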
# * hit, by the source's call; ? = inconclusive; . = no result given; [ ] = another dose, or the depositor's remark. Calls come from the whole dose curve; as a rule, active = well fitted curve in the direction sought with a large enough effect; inconclusive = small, poorly fitted or top-dose-only effect, or another doubt; inactive = no such curve, though single readings can be large; an effect the other way counts as inactive or inconclusive. Potency is the fitted concentration of half-maximal effect.
SMILES,SMN2 splice up,ELG1 genotox,FLuc modulator,KinaseGlo FLuc,NPC1 prom act,Rab9 prom act
COc1ccc(-c2nc(C#N)c(NCCCn3ccnc3)o2)cc1OC,6.3µM*,?,15µM*,17%,24%,20%
Cc1ccccc1Cc1c(C)nc2nc(SCC(=O)NC(C)c3ccccc3)nn2c1C (stereo unspecified),-14%,.,4%,.,.,.
CN1CCN(c2ccc(NC(=O)c3ccco3)cc2Cl)CC1,.,8.2µM*,4.8µM*,.,0.4µM*,0.63µM*
COc1cccc(NC(=O)c2ccc3c(c2)CCN3S(C)(=O)=O)c1,30%,5%,17µM*,.,27%,?
COc1ccc(Nc2cccccc2=O)cc1,2%,3%,?,-4%,29%,22%
COc1ccc(Cn2cccc(NC(=O)Nc3cccc(C#N)c3)c2=O)cc1,-35%,-10%,2%,0%,-3%,-15%
Cc1ccccc1OC(=O)c1cc(-c2ccc3c(c2)OCCO3)on1,.,.,0.6µM*,.,.,.
O=C(N/N=C/c1ccncc1)c1nc2ccccc2c(=O)[nH]1,.,?,-9%,.,-5%,3%
Cc1ccc(CN2C(=O)CN(C3CCCCCC3)C(=O)C2c2ccc(F)cc2)cc1 (stereo unspecified),.,.,-4%,.,.,.
COC(=O)c1ccc(NC(=O)CSCC(=O)OCC(=O)c2ccc(Br)cc2)cc1,-11%,0%,12µM*,-2%,-3%,1%
Cc1ccc(C(=O)Nc2nnc(C)s2)cc1,14µM*,-2%,12µM*,-6%,3.5µM*,3.2µM*
CN1CCS/C1=C\C=C1/SC(=S)N(CC(=O)O)C1=O,0%,-3%,13µM*,-1%,-2%,1%
Fc1ccc(OCc2nc(-c3ccc(Br)o3)no2)c(F)c1,-2%,16%,17µM*,-4%,23%,16%
N#Cc1ccc(Cn2ccnc2C(=O)Nc2ccccc2)cc1,-7%,8%,?,-7%,4%,6%
O=C(COC(=O)c1cccc(NC(=O)c2ccc(Br)cc2)c1)c1ccc(Cl)cc1,?,.,2.7µM*,.,.,.
CCC[C@@H]1C[C@@]1(CCC)C(NC(=O)c1ccccc1)c1cccc(Cl)c1 (stereo partly specified),-15%,.,.,-4%,.,.
Cc1ccsc1C(=O)OCC(=O)NC1CCCC1,.,?,21µM*,.,?,?
COc1ccc(C(=O)Nc2cc(C)c(O)c(-c3nc4ccccc4s3)c2)cc1OC,5%,.,0.67µM*,.,.,.
O=C(Nc1ccc(Br)cn1)c1ccc(Cl)s1,.,3.3µM*,4.3µM*,.,0.89µM*,1µM*
COc1ccc(NC(=O)Cn2cnc3c(oc4ccccc43)c2=O)cc1OC,.,.,-5%,.,.,.
CCCn1c(/C=C/c2cc[n+](C)cc2)nc2ccccc21,.,-2%,-1%,.,-5%,-2%
CCC(C)Sc1ccc(-c2nc3ccc(C)cn3c2NCc2ccccc2)cc1OC (stereo unspecified),.,-7%,15µM*,.,-7%,-3%
COc1ccc(Nc2nc3ccccc3c(=O)[nH]2)cc1,.,5%,-19%,.,-5%,4%
CCC(=O)N1N=C(c2ccc(Cl)cc2)CC1c1ccco1 (stereo unspecified),.,2%,-23%,.,-5%,-2%
CCOc1ccc(-c2nc(CCl)cs2)cc1OC,-10%,?,17µM*,0%,10%,8%
COc1ccc(OC)c(Cc2nnc(CCC(=O)NCc3ccsc3)o2)c1,.,8%,?,-2%,0%,0%
O=C(Cc1cccs1)Nc1nnc(SCC(=O)N2CCCCC2)s1,23%,-7%,1%,-4%,-1%,-2%
COC(=O)c1sccc1-c1ccc(C(=O)Nc2ccccc2)o1,?,?,7.6µM*,-4%,3.5µM*,2.2µM*
